According to PubChem BioAssay (NCATS):
Records with an inconclusive call do not appear. Values without a mark were called inactive. Calls of active or inactive are those of the source. Calls come from the whole dose curve; as a rule, active = well fitted curve in the direction sought with a large enough effect; inconclusive = small, poorly fitted or top-dose-only effect, or another doubt; inactive = no such curve, though single readings can be large or run the other way.

Test: qHTS for activators of dead-cell proteases activity screened against the NCATS CANVASS Library (AID 1347392);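 note: luminescence from protease leaking out of membrane-damaged cells cleaving impermeant substrate; rising signal means more cytotoxicity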; for activation (cytotoxicity): 0% is about no effect
Conditions: HepG2 cytotoxicity, dead-cell protease luminescence, 5 h; series mostly up to 46.1 µM; activation (cytotoxicity): at the top concentration
Text: Natural products and their derivatives continue to be wellsprings of nascent therapeutic potential. However, many laboratories have limited resources for biological evaluation, leaving their previously isolated or synthesized compounds largely or completely untested. To address this issue, the Canvass library of natural products was assembled (https://tripod.nih.gov/canvass), in collaboration with academic and industry researchers, for quantitative high-throughput screening (qHTS) across a diverse set of cell-based and biochemical assays. The pure (>85% purity by liquid chromatography/mass spectrometry [LC/MS]) Canvass library of 346 natural products were submitted by 45 academic laboratories and companies around the world. We collected pure natural products to circumvent deconvolution and structure elucidation due to time and resource limitations. The library was formatted into 1536-well plates and evaluated in 50 qHTS (in an 11-pnt concentration series) bioassays with broad scope of disease-relevant mechanisms. The resulting data set from 50 different assays was then systematically analyzed to identify overall trends and specific natural products with interesting biological activities. Reported herein are the results of each individual qHTS and their corresponding assay protocol. This cytotoxicity assay measures dead-cell protease activity (proteases are released from cells that have lost membrane integrity). A luminogenic cell-impermeant peptide substrate (AAF-aminoluciferin) is used to measure dead-cell protease activity. The amount of luminescence directly correlates with the percentage of cells undergoing cytotoxic stress. National Center for Advancing Translational Sciences (NCATS), Rockville, MD National Institute of Health (NIH), Bethesda, Maryland
Protease-screen assay protocol: 1. In a white-solid bottom 1536-well plate, 5 uL of HepG2 cell suspension was dispensed using a Multidrop Combi (Thermo Fisher Scientific) at a final concentration of 2000 cells / well. 2. The assay plates were incubated for 18 hours at 37C, 5% CO2 to acclimate and attach. 3. […] of compounds (in DMSO; columns 5-48), vehicle control DMSO, and positive control were pin transferred into the assay plates using the Kalypsis pin tool (Wako USA) equipped with a 1536-well pin heads. This yields a final CANVASS compound concentration of 0.4 nM - 95 uM. 4. The assay plates were incubated for 5 hours at 37C, 5% CO2. 5. After compound treatment, 5 uL per well of CytoTox-Glo (Promega) reagent was added using the BioRAPTR dispenser. 6. The assay plates were incubated for 15 min at room temperature. 7. The luminescence readout was obtained using the ViewLux plate reader (PerkinElmer) using a clear emission filter, 2x binning, 1 sec exposure settings.
Potency is the fitted concentration of half-maximal effect.

| Compound | activation (cytotoxicity) | Potency |
| --- | --- | --- |
| CC1=CC2CC[C@@H]3[C@@H](C)C[C@H](C)[C@@H](C1)N23 (stereo not given in full) | 3.58% | – |
| CNCCc1ccc(O)cc1 | 0.865% | – |
| CNCCc1ccccc1 | 0.573% | – |
| c1ccc2c3c([nH]c2c1)CNCC3 | -1.22% | – |
| CCN1C[C@]2(C)CC[C@@H](O)[C@]34C1[C@H](C[C@H]23)C12CCC(CC14)[C@](O)(CO)[C@H]2O (stereo not given in full) | 1.36% | – |
| O=C(c1ccccc1O)c1[nH]c(Cl)c(Cl)c1-n1c(C(=O)c2ccccc2O)cc(Cl)c1Cl | -1.92% | – |
| CCC[C@H]1CC[C@H]2[C@H](C)CCC[C@H]2N1 | -2.14% | – |
| CN(C)Cc1c[nH]c2ccccc12 | 1.08% | – |
| CC1=CC(=O)C2=C(C)C[C@H](O)[C@@H]3[C@H](OC(=O)[C@@H]3C)[C@@H]12 | -1.97% | – |
| COc1ccc2c3c([nH]c2c1)C(C)=NCC3 | 1.68% | – |
| CO[C@@H](/C=C/CC/C=C/C(=O)O)[C@@H](O)[C@H](C)/C=C(\C)[C@@H](O)[C@H](C)C(=O)CCCC1CC(=O)NC(=O)C1 | -1.09% | – |
| C[C@]12CC(O)C3[C@@H](CCC4C[C@@H](O)CC[C@@]43CO)[C@@]1(O)CCC2C1=CC(=O)OC1 (stereo not given in full) | -1.68% | – |
| CO[C@H](c1ccccc1)[C@H]1NC(=O)C(C)NC(=O)C(C[C@@H](C)CO)N(C)C(=O)[C@@H](C(O)c2cn(C(C)(C)C3CO3)c3ccccc23)NC(=O)C(C(C)C=C(C)C)NC(=O)C(CC(C)C)N(C)C(=O)C(C(C)C)NC1=O (stereo not given in full) | -0.777% [at 27.5 µM] | – |
| CC[N@@+]1([O-])C[C@]2(C)CC[C@@H](O)[C@@]34C5C[C@H]6CC[C@@]5(C(C[C@H]23)C41)[C@H](O)[C@@]6(O)CO (stereo not given in full) | 0.177% | – |
| CNCCc1c[nH]c2ccccc12 | 3.32% | – |
| CC[C@@H]1CN2CC[C@@]3(O)C(=Nc4cccc(OC)c43)[C@@H]2C[C@@H]1/C(=C\OC)C(=O)OC | -1.13% | – |
| C/C=C1/CN2CC[C@]34C(=Nc5ccccc53)[C@@H]2C[C@@H]1[C@H]4C(=O)OC | -0.718% [at 91.4 µM] | – |
| NCCc1ccccc1 | 3.53% | – |
| CC(=O)N[C@H]1CCN2CCC[C@H]12 | -0.786% [at 103 µM] | – |
| COc1ccc(C23Oc4cc(OC)cc(OC)c4[C@](O)([C@H](c4ccccc4)C2C(=O)NCCCCNC(=O)c2ccccc2)[C@@H]3O)cc1 (stereo not given in full) | -0.514% | – |
| C=C1[C@@H](C)[C@H]2[C@H](Cc3ccccc3)NC(=O)[C@]23OC(=O)/C=C/[C@H](O)CCC[C@@H](C)C/C=C/[C@H]3[C@@H]1O | 0.804% | – |
| CCN1C[C@]2(C)CC[C@H](O)[C@]34C1C(C[C@H]23)[C@@]12CC[C@H](CC14)[C@](O)(COC(=O)c1ccc(OC)c(OC)c1)[C@H]2O (stereo not given in full) | -1.21% | – |
| CCC(=O)CCCCC[C@@H]1NC(=O)[C@H]2CCCCN2C(=O)[C@H]([C@@H](C)CC)NC(=O)[C@H](Cc2cn(OC)c3ccccc23)NC1=O | -1.99% | – |
| C[C@@H]1CC[C@@H](c2ccoc2)N2C[C@@]3(CC[C@@H]12)CS[C@@]1(CC[C@H]2[C@H](C)CC[C@@H](c4ccoc4)N2[C@@H]1O)C3 | – | 11.7 µM (active) |
| COc1ccc2c(c1)[nH]c1c(C)nccc12 | -4.16% [at 91.4 µM] | – |
| COC(=O)C1=C2Nc3ccccc3[C@@]23CCN2CC(C(C)=O)C1C[C@H]23 (stereo not given in full) | 2.62% | – |
| CN1C(=O)[C@]23CC4C(C)(C)[C@@]5(C[C@@]41CN2CC[C@@]3(C)O)C(=O)Nc1c5ccc2c1OC=CC(C)(C)O2 (stereo not given in full) | -1.18% | – |
| CCCC[C@@H]1CC[C@H]2CCCC(CCC)N12 (stereo not given in full) | -2.23% | – |
| CC=C1CN(C=O)[C@H]2C[C@@H]1[C@@H](C(=O)OC)[C@@]13CCOC21Nc1ccccc13 (stereo not given in full) | 1.09% | – |
| CO[C@@H](/C=C/CC/C=C/C(=O)O)[C@@H](O)[C@H](C)[C@@H](O)/C(C)=C/[C@H](C)C(=O)CCCC1CC(=O)NC(=O)C1 | 1.24% | – |
